Results filed as inconclusive are left out. Active and inactive are the calls of the source. Calls follow the shape of the dose curve; as a rule, active = well fitted curve in the direction sought with a large enough effect; inconclusive = small, poorly fitted or top-dose-only effect, or another doubt; inactive = no such curve, though single readings can be large; an effect the other way counts as inactive or inconclusive.
Legend:
HaCat [1] = test: Cytotoxic Profiling of Annotated Libraries Using Quantitative High-Throughput Screening (AID 1296008); details: Five cell lines viability, CellTiter-Glo ATP luminescence, 48-72 h; max response: hits give low values; also: nearly all actives have a fitted effect of over 60% in size; also: potency is read from the fitted curve at half-maximal effect; as to max response: % is scaled to controls: 0 for no effect and ±100 for the full control effect
How it was run: (§1)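 Cells exposed to compounds for 48 or 72 hr at 37 degrees Celsius. Viability read as ATP-coupled luminescence with CellTiter-Glo after 10 min at room temperature.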

KB-3-1 = test: as above; details: Five cell lines viability, CellTiter-Glo ATP luminescence, 48-72 h; max response: hits give low values
How it was run: as §1

NIH3T3 [2] = test: as above; details: Five cell lines viability, CellTiter-Glo ATP luminescence, 48-72 h; max response: hits give low values
How it was run: as §1

HACAT [3] = test: qHTS assay to identify novel small-molecules to repurpose for Merkel cell carcinoma treatment (AID 1296009); details: MCC and control cell lines, CellTiter-Glo viability, 72 h; at 44.8 µM (top of the series) unless noted; also: nearly all actives have a fitted effect of over 60% in size
How it was run: (§2)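 CellTiter-Glo luminescence after 72 hr compound exposure at 37 degree celsius gave cell viability. Libraries NPC and MIPE were run as 8- and 11-point dose responses; RLUs normalized to DMSO (negative) and no-cell (cytotoxicity) controls.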

C33A = test: Primary qHTS to identify gynecologic anti-cancer compounds using libraries of approved drugs and bioactive compounds (AID 1345084); details: Gynecologic cancer cell panel viability, ATPlite luminescence, 48 h; series mostly up to 57.5 µM; also: nearly all actives have a fitted effect of over 55% in size; also: potency is read from the fitted curve at half-maximal effect
How it was run: (§3)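 Five-concentration response, 48 h; readout is ATP-driven luciferase luminescence.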

CAOV3 = test: as above; details: Gynecologic cancer cell panel viability, ATPlite luminescence, 48 h; series mostly up to 57.5 µM
How it was run: as §3

CASKI = test: as above; details: Gynecologic cancer cell panel viability, ATPlite luminescence, 48 h; series mostly up to 57.5 µM
How it was run: as §3

Es-2 = test: as above; details: Gynecologic cancer cell panel viability, ATPlite luminescence, 48 h; series mostly up to 57.5 µM
How it was run: as §3

HeLa = test: as above; details: Gynecologic cancer cell panel viability, ATPlite luminescence, 48 h; series mostly up to 57.5 µM
How it was run: as §3

Hek293T = test: as above; details: Gynecologic cancer cell panel viability, ATPlite luminescence, 48 h, control line for the selectivity index; series mostly up to 57.5 µM
How it was run: as §3

JEG-3 = test: as above; details: Gynecologic cancer cell panel viability, ATPlite luminescence, 48 h; series mostly up to 57.5 µM
How it was run: as §3

OV90 = test: as above; details: Gynecologic cancer cell panel viability, ATPlite luminescence, 48 h; series mostly up to 57.5 µM
How it was run: as §3

PA-1 = test: as above; details: Gynecologic cancer cell panel viability, ATPlite luminescence, 48 h; series mostly up to 57.5 µM
How it was run: as §3

HEK293 = test: Cytotoxic Profiling of Annotated Libraries Using Quantitative High-Throughput Screening (AID 1296008); details: Five cell lines viability, CellTiter-Glo ATP luminescence, 48-72 h; max response: hits give low values; also: nearly all actives have a fitted effect of over 60% in size; also: potency is read from the fitted curve at half-maximal effect; as to max response: % is scaled to controls: 0 for no effect and ±100 for the full control effect
How it was run: as §1

SKOV3 = test: Primary qHTS to identify gynecologic anti-cancer compounds using libraries of approved drugs and bioactive compounds (AID 1345084); details: Gynecologic cancer cell panel viability, ATPlite luminescence, 48 h; series mostly up to 57.5 µM; also: nearly all actives have a fitted effect of over 55% in size; also: potency is read from the fitted curve at half-maximal effect
How it was run: as §3

NIH3T3 [4] = test: qHTS assay to identify novel small-molecules to repurpose for Merkel cell carcinoma treatment (AID 1296009); details: MCC and control cell lines, CellTiter-Glo viability, 72 h; series mostly up to 44.8 µM; also: nearly all actives have a fitted effect of over 60% in size
How it was run: as §2

S=C(c1ccc(-c2ccc(Cl)c(Cl)c2)o1)N1CCCCC1
inactive: outcome (HaCat [1]) | max response (KB-3-1) 6.89% | max response (NIH3T3 [2]) 2.68% | outcome (HACAT [3]) | Potency (C33A) | Potency (CAOV3) | Potency (CASKI) | Potency (Es-2) | Potency (HeLa) | Potency (Hek293T) | Potency (JEG-3) | Potency (OV90) | Potency (PA-1)

CN1c2c(nc(N)[nH]c2=O)NC[C@@H]1CNc1ccc(C(=O)N[C@@H](CCC(=O)O)C(=O)O)cc1
inactive: max response (HaCat [1]) -4.13% | outcome (KB-3-1)

CCCc1cc(C)[nH]c(=O)c1CNC(=O)c1cc(-c2ccnc(N3CCN(C)CC3)c2)cc2c1cnn2C(C)C
active: Potency (HEK293) 8.2 µM | Potency (HeLa) 35.5 µM | Potency (PA-1) 25.1 µM

CNc1ccc([N+](=O)[O-])c(Nc2ccc3[nH]ncc3c2)n1
inactive: Potency (CAOV3) | Potency (CASKI) | Potency (JEG-3) | Potency (OV90) | Potency (SKOV3)
active: Potency (HEK293) 18.4 µM | Potency (HeLa) 25.1 µM

CCCCCCCCn1cc(CN(CC)CC)c2cc(-c3cnc(N)nc3)ccc21
inactive: Potency (CASKI) | Potency (HeLa) | Potency (Hek293T) | Potency (JEG-3)
active: Potency (HEK293) 16.4 µM

CC(=O)OC1[C@H]2[C@@H](C[C@@H](C)[C@@H]3C=CC(=O)[C@@]13C)OC(=O)[C@@H]2C (some centres not stated)
inactive: Potency (OV90)
active: Potency (HEK293) 16.4 µM | Potency (PA-1) 35.5 µM

CC(C)CC(=O)c1c(O)cc2c(c1O)C(CC(C)C)C1=C(O2)C(C)(C)C(=O)C(C)(C)C1=O (configuration not stated)
active: Potency (HEK293) 5.63 µM
inactive: Potency (Es-2) | Potency (JEG-3) | Potency (OV90)

C=C1C(=O)OC2C1CCC1(C)C(O)CC=C(C)C21 (configuration not stated)
inactive: outcome (HaCat [1]) | max response (KB-3-1) 0.514% | outcome (NIH3T3 [2]) | outcome (HACAT [3]) | Potency (NIH3T3 [4]) | Potency (C33A) | Potency (CAOV3) | Potency (CASKI) | Potency (Es-2) | Potency (HeLa) | Potency (Hek293T) | Potency (JEG-3) | Potency (OV90) | Potency (PA-1) | Potency (SKOV3)

CCN1CCN(Cc2ccc(NC(=O)c3ccc(C)c(Oc4ccnc5[nH]ccc45)c3)cc2C(F)(F)F)CC1
inactive: Potency (CAOV3) | Potency (Es-2) | Potency (HeLa) | Potency (Hek293T)
active: Potency (HEK293) 9.04 µM

CCOc1ccc(S(=O)(=O)N2CCCCCC2)c2ccccc12
inactive: outcome (HaCat [1]) | max response (KB-3-1) -18.9% | outcome (NIH3T3 [2]) | outcome (HACAT [3]) | Potency (NIH3T3 [4]) | Potency (C33A) | Potency (CAOV3) | Potency (CASKI) | Potency (Es-2) | Potency (HeLa) | Potency (Hek293T) | Potency (JEG-3) | Potency (OV90) | Potency (PA-1) | Potency (SKOV3)

C/C=C(\C)C(=O)O[C@H]1C=C(CO)C(=O)[C@H](OC(C)=O)[C@H]1C(C)C
inactive: Potency (HeLa) | Potency (OV90)
active: Potency (HEK293) 8.05 µM | Potency (C33A) 12.6 µM

Fc1ccc(-c2cncc(CN3CCN(c4cccc5c4OCCO5)CC3)c2)cc1
inactive: outcome (HaCat [1]) | max response (KB-3-1) -10.8% | max response (NIH3T3 [2]) -12.4% | outcome (HACAT [3]) | Potency (C33A) | Potency (CAOV3) | Potency (CASKI) | Potency (Es-2) | Potency (HeLa) | Potency (Hek293T) | Potency (JEG-3) | Potency (OV90) | Potency (PA-1)

C=C(C=O)[C@]1(O)C[C@@]2(C)C(=CC1=O)C=C[C@H](OC(=O)/C=C/C=C/[C@H](C)CC)[C@@H]2C
inactive: Potency (CASKI) | Potency (Es-2) | Potency (HeLa) | Potency (JEG-3)
active: Potency (HEK293) 3.99 µM

COc1cc(-n2cnc3cc(-c4ccc(Cl)cc4)sc3c2=O)ccc1OCCN1CCCC1
inactive: Potency (HeLa) | Potency (JEG-3)
active: Potency (HEK293) 10.3 µM | Potency (PA-1) 22.4 µM

N#CC(CCCN1CCC(O)(c2ccc(Cl)cc2)CC1)(c1ccccc1)c1ccccc1
active: Potency (OV90) 15.8 µM
inactive: max response (HEK293) -108% | Potency (Hek293T) | Potency (JEG-3) | Potency (PA-1)

Cc1cc(F)c(C(=O)Nc2cccc(-c3nncn3C(C)C)n2)cc1-n1cnc(C2CC2)c1
active: Potency (HEK293) 10 µM
inactive: Potency (CAOV3) | Potency (CASKI) | Potency (Es-2) | Potency (Hek293T) | Potency (JEG-3) | Potency (OV90) | Potency (PA-1) | Potency (SKOV3)

Cn1ncc(Cl)c1-c1cc(C(=O)N[C@H](CN)Cc2cccc(F)c2)sc1Cl
active: Potency (HEK293) 1.3 µM | Potency (C33A) 11.2 µM | Potency (Hek293T) 2.82 µM | Potency (PA-1) 25.1 µM | Potency (SKOV3) 14.1 µM

CN(C)C(=O)COC(=O)c1cc(-c2ccc(C3CCNCC3)cc2)c2ccc(-c3ccc(C(F)(F)F)cc3)cc2c1
active: Potency (HEK293) 4.61 µM
inactive: Potency (Es-2) | Potency (Hek293T) | Potency (JEG-3)

Nc1nc(Nc2ccc3c(c2)CCC(N2CCCC2)CC3)nn1-c1cc2c(nn1)-c1ccccc1CCC2 (configuration not stated)
inactive: Potency (JEG-3) | Potency (OV90)
active: Potency (HEK293) 8.2 µM | Potency (CAOV3) 7.94 µM | Potency (SKOV3) 7.08 µM

CC(=O)OC1CC2(C)C(CCC(C)C23Cc2c(O)cc(CO)c(C=O)c2O3)C(C)(C)C1O (configuration not stated)
inactive: outcome (HaCat [1]) | max response (KB-3-1) 1.75% | max response (NIH3T3 [2]) 1.46% | outcome (HACAT [3]) inactive [at 17.4 µM] | Potency (C33A) | Potency (CASKI) | Potency (Es-2) | Potency (HeLa) | Potency (Hek293T) | Potency (JEG-3) | Potency (OV90) | Potency (PA-1) | Potency (SKOV3)

O=C([C@@H]1CCCN(c2ccc3[nH]c(C4(n5cc(Cl)cn5)CC4)nc3n2)C1)N1CCCC1
inactive: max response (HaCat [1]) -7.93% | max response (KB-3-1) -11.1% | max response (NIH3T3 [2]) -6.68% | Potency (C33A) | Potency (CAOV3) | Potency (CASKI) | Potency (Es-2) | Potency (HeLa) | Potency (Hek293T) | Potency (JEG-3) | Potency (OV90) | Potency (PA-1) | Potency (SKOV3)
